Assay outcomes deposited in PubChem BioAssay by The Scripps Research Institute Molecular Screening Center.
TbREL1 inh = TbREL1 inhibition, primary screen | P86926 | TbREL1 RNA ligation, FRET fluorescence | inhibition, % at 9.66 µM | 0.49% of 89,000 active | AID 1117264;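 active = inhibition above the mean inhibition across all screened compounds plus 3 SD, cut at about 11% in these data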;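 note: 0% = plate median of test wells and 100% = NSC42067 control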
Target sequence (P86926 whole entry, looked up): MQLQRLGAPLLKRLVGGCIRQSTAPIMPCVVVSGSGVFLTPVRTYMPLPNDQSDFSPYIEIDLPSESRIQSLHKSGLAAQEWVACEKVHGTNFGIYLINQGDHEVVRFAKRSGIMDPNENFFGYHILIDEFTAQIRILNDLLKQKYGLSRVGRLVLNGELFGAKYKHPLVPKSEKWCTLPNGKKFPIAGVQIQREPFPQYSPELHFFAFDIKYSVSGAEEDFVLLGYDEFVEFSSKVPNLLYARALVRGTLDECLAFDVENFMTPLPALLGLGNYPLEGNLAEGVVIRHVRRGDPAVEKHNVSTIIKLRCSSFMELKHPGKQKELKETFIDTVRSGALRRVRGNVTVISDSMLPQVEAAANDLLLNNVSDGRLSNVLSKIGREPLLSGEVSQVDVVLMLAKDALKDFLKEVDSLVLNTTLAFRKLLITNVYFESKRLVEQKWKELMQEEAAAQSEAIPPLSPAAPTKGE
TbREL1 conf = TbREL1 inhibition, confirmation | inhibition, % at 9.66 µM | 37% of 390 active | shares compounds with TbREL1 inh | TbREL1 RNA ligation, FRET fluorescence;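 active = mean inhibition across replicates above a set limit taken from the earlier primary screen, cut at about 11% in these data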;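 note: 0% = REL1 with substrate and DMSO and 100% = REL1 plus control inhibitor NSC42067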
Numbers without * were called inactive. This excerpt belongs to a sample that is enriched for hits.

SMILES	TbREL1 inh	others
O=C(c1ccc(Cl)cc1)N1CCN(c2ccccn2)CC1	1
CCOc1ccc(NC(=O)CSC2=NN3CCCC(=O)N=C3S2)cc1	-3
CN(C)CCCN(C(=O)c1ccc(S(=O)(=O)N(C)C2CCCCC2)cc1)c1nc2ccc(F)cc2s1	11*	TbREL1 conf=11
COP(=O)(O)C[C@@H]1CCc2cc(C)cc([C@H](CC(C)C)NC(=O)OCc3ccccc3)c2O1	6
CC1CN(S(=O)(=O)c2ccc(C(=O)Nc3ccc(S(=O)(=O)N4CCOCC4)cc3)cc2)CC(C)O1 (stereo unspecified)	-1
CN(C)CCCN(C(=O)c1ccc(S(=O)(=O)N2CCCC2)cc1)c1nc2ccc(Br)cc2s1	10
Cc1ccc2nc(C3CCCCC3)c(Cc3ccccc3C(F)(F)F)n2c1	-2
CCC[C@H]1[C@@H](NC(=O)c2ccc(Cl)cc2)CC[C@@]23CCCN2C(=O)CCC[C@@H]13	0
O=C(Cc1cn(Cc2ccccc2)c2ccccc12)Nc1ccc(Nc2cccnc2)c(Br)c1	-1
c1ccc(-c2cnc(SCCN3CCOCC3)n2CC2CCCO2)cc1 (stereo unspecified)	15*	TbREL1 conf=-1
COc1ccc2c(c1C(=O)/C=C/c1ccccc1)OC(C)(C)C=C2	7
CCc1ccccc1NC(=O)[C@@H]1CCCN1S(=O)(=O)c1cccc2cccnc12	-1
NS(=O)(=O)c1ccc(NC(=O)CCC(=O)N2CCOCC2)cc1	15*	TbREL1 conf=2
O=C(CSc1nnc(-c2ccco2)c(-c2ccco2)n1)Nc1ccccc1	24*	TbREL1 conf=8
COc1ccc(OCCN2CCN(S(=O)(=O)c3ccccc3C#N)CC2)cc1	7
CCOc1ccccc1CNCc1ccc(C(=O)O)cc1	1
CN1CCN(C(=S)Nc2ccc([N+](=O)[O-])cc2)CC1	-2
Nn1c(SCC(=O)N2c3ccccc3Sc3ccc(Cl)cc32)nnc1-c1cc(-c2ccc(F)cc2)n[nH]1	3
CCC(C(=O)O)N1C(=O)/C(=C/c2cccn2C)SC1=S (stereo unspecified)	1
Nc1[nH]c(C(=O)c2ccccc2)c(-c2ccccn2)c1C(=O)c1c[nH]c2ccc(Br)cc12	5
CCOC(=O)Cc1nnc(NC(=O)COc2ccc(C)cc2)s1	0
CCC(C)[C@H]1CN=C(N)N1CCc1cccc2ccccc12 (stereo partly specified)	12*	TbREL1 conf=7
O=C(Nc1nnc(SCc2cccc(F)c2)s1)c1ccco1	14*	TbREL1 conf=-1
Cc1ccc2c(c1)N(CCCC(=O)N(C)Cc1ccccc1Cl)C(=O)CO2	-4
C/C(=N\NC(=O)C1CC1)c1ccc(C)c(C)c1	-2
SMILES	TbREL1 inh	others
Cc1nc2ccc(NC(=O)c3cc(F)cc(F)c3)cc2c(=O)[nH]1	3
Cc1ccc(C)c(NC(=O)CN(C)C(=O)c2ccc3c(=O)n4c(nc3c2)CCC4)c1	0
CCOP(=O)(OCC)c1ccc2c(c1)C(=O)c1ccccc1-2	8
CCC(C)NC(=O)C1CCN(S(=O)(=O)c2ccc3[nH]c(=O)oc3c2)CC1 (stereo unspecified)	12*	TbREL1 conf=25*
Nc1ccc2c(c1)C(=O)C(=O)c1ccccc1-2	61*	TbREL1 conf=87*
COC(=O)C1=C(C)N(Cc2ccc(C(F)(F)F)cc2)C(=NCc2ccc3c(c2)OCO3)NC1c1ccccc1C(F)(F)F (stereo unspecified)	17*	TbREL1 conf=22*
COC(=O)C1=C(C)N(Cc2ccccc2)C(=O)N[C@H]1c1ccccc1	-1
Cc1ccc(-c2cc(C(=O)NN=Cc3cccc4ccccc34)[nH]n2)cc1C	3
O=C(Nc1nc2ccccc2s1)c1ccc(Cl)s1	4
Nc1cc2c([N+](=O)[O-])cccc2o1	-3
CC(C)CN(CC(C)C)C(=O)CSc1nc2cccnc2n1C	2
CN(C)CCNC(=O)/C=C/c1cn(-c2ccccc2)nc1-c1cc2ccccc2oc1=O	12*	TbREL1 conf=4
O=C(NCCc1c[nH]c2ccccc12)c1ccc2c(c1)ncn2C1CCCCC1	-3
Nc1ccc2nc(-c3ccc(N)c(Cl)c3)[nH]c2c1	13*	TbREL1 conf=6
Cc1ccnc(SCc2cc(=O)c(OC(=O)c3ccc(C)c([N+](=O)[O-])c3)co2)n1	6
COc1cc(OC)cc(C(=O)NCCN2C(=O)C3C4C=CC(C4)C3C2=O)c1 (stereo unspecified)	0
O=C(NCc1cccs1)C1CCN(S(=O)(=O)c2cccc3ccccc23)CC1	7
COc1ccc(C(=O)CSc2nnc(-c3cccnc3)n2-c2ccccc2)cc1	-2
O=C(CCC1CCCCC1)NCCN1C2=NC[C@H](Cc3ccc(O)cc3)N2C[C@H]1Cc1ccc(O)cc1	3
COC(CNC(=O)[C@H](Cc1ccccc1)NC1(C(=O)NC2CCCCC2)CCC1)OC	-3
CCCNC(=O)c1ccc2nc(-c3ccccc3)c(-c3ccccc3)nc2c1	-1
Cc1ccc(Cn2cc(COC(=O)NCCc3c[nH]c4ccccc34)nn2)cc1	-4
O=C(O)c1ccccc1-c1ccc(/C=C/c2cc(C(F)(F)F)[nH]c(=O)n2)o1	-15
c1ccc(Cn2ccc3ccc(-c4ccc5ccn(Cc6ccc(-c7ccccc7)cc6)c5c4)cc32)cc1	0
C=CCN1C(=O)[C@H](CC(=O)NCc2ccccc2)[C@@]2(C(=O)OCC)CCCC=C12	-3
SMILES	TbREL1 inh	others
c1ccc(SCc2cn3cccnc3n2)nc1	1
O=c1c2cc3cc4c(cc3nc2ncn1Cc1cccnc1)OCO4	2
COC(=O)C1=C(C)N(Cc2ccccc2)C(=O)N[C@H]1c1cccc(F)c1	-2
COc1ccc(C(C)=O)cc1CC1(C)C(=O)Nc2ccc(-c3cccc(C(F)(F)F)c3)cc21 (stereo unspecified)	2
CCC(C)N(C(=O)c1oc(=O)c2ccccc2c1-c1ccc(C)cc1)C(C)CC (stereo unspecified)	6
O=C(CSc1nnc(SCc2cccc3ccccc23)s1)Nc1ccccc1-c1ccccc1	3
NS(=O)(=O)c1ccc(NC(=O)c2cccc(N3C(=O)c4ccccc4C3=O)c2)cc1	12*	TbREL1 conf=23*
Cc1ccc(-n2c(SCC(=O)Nc3cccc4ccccc34)nnc2-c2ccccc2)cc1	-2
CCOc1cccc(=O)c2c(C)n(-c3ccc(C(=O)O)cc3)c(C)c12	46*	TbREL1 conf=11*
CCN1C(=NCc2ccc(OC)cc2)N[C@@H](c2ccccc2)[C@H](C(=O)OC)[C@H]1C	-2
CCN(Cc1ccccc1)S(=O)(=O)c1ccc(C(=O)N(CCCN(C)C)c2nc3ccc(F)cc3s2)cc1	5
O=C(Nc1ccc2ncccc2c1)c1cc(-c2ccc(Cl)cc2)nc2ccccc12	-1
Cc1ccc(C(=O)NCCn2c(N)c(C#N)c3nc4ccccc4nc32)cc1	-2
O=C(Cc1cccs1)N/N=C/c1ccccn1	3
CC(/C=N\NC(=O)CSc1nnc(-c2ccc(Br)cc2)n1-c1ccccc1)=C\c1ccco1	1
C[C@@H]1Cc2cc(O)c(O)c(O)c2C(=O)O1	1
CCN1C(=NCC(C)C)N[C@@H](c2cccc(C(F)(F)F)c2)C(C(=O)OC)=C1C	11
COc1ccc(/C=N/NC(=O)c2cccc(NC(=O)c3ccccc3Cl)c2)cc1	2
CC(=O)Nc1cc2c3ccccc3ccc2c2ccccc12	32*	TbREL1 conf=5
COC(=O)C1=C(C)N(Cc2ccccc2)C(=NCc2ccccc2)N[C@H]1c1cccc(F)c1	14*	TbREL1 conf=15*
COC(=O)C1=C(C)N(Cc2ccc(Cl)cc2)C(=S)NC1c1cccc(OC)c1 (stereo unspecified)	-7
Cc1cc(C)cc(NC(=O)CSc2nc3[nH]c(=O)cc(O)c3s2)c1	-5
CCc1ccc(NC(=O)c2cc(C(C)C)on2)cc1	5
